Bioassay records (PubChem)
The list is not random: actives were taken first. Their share in the collection is about 1%.
Mtb BioA inh: M. tuberculosis BioA enzyme inhibitors, primary screen, biochemical, plate reader, single point, HTS; 7,8-diaminopelargonic acid synthase BioA (Mycobacterium tuberculosis); purified M. tuberculosis BioA enzyme; inhibition, % at 9.99 µM; 360,000 tested, 0.096% active; in the data active = inhibition above about 40%
DUSP3 inh: VHR1 phosphatase inhibitors, primary screen, biochemical, absorbance, uHTS; Dual specificity protein phosphatase 3 (Homo sapiens), P51452; recombinant VHR phosphatase, pNPP absorbance; inhibition, % at 13.3 µM; 290,000 tested, 0.52% active; AID 1654, 2009; in the data active = inhibition above about 50%
Target sequence (P51452 whole entry, looked up): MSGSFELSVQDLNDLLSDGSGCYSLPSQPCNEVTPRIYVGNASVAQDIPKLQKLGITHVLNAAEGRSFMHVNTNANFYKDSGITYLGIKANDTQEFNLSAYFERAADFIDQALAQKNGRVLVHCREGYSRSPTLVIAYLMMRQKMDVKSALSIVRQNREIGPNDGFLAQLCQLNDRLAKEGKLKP
FadD28 FP inh: inhibitors of FadD28 bisubstrate probe binding, primary screen, biochemical, fluorescence polarization, single point; Mycobacterium tuberculosis FadD28 fatty-acid-AMP ligase; inhibition, % at 12.5 µM; 360,000 tested, 0.22% active; in the data active = inhibition above about 8.5%, passing the limit was not always enough
Y pestis TopoI: Yersinia pestis topoisomerase I inhibitors, primary screen, biochemical, cleavage product accumulation, plate reader, single point. DNA topoisomerase I (Yersinia pestis CO92). Y. pestis Topo-I cleavage product accumulation. activity, % at 10 µM. 360,000 tested, 0.064% active. AID 504884, 2011; in the data active = activity above about 50%, passing the limit was not always enough
MazEF act: activators of E. coli MazEF toxin-antitoxin RNase, primary screen, biochemical, fluorescence, uHTS | Endoribonuclease toxin MazF (Escherichia coli (strain K12)), P0AE70 | activation, % at 20 µM | FAM/BHQ RNA-DNA oligo cleavage fluorescence, 5 h | 350,000 tested, 0.32% active | AID 504720, 2011; in the data active = activation above about 50%
Target sequence (P0AE70 whole entry, looked up): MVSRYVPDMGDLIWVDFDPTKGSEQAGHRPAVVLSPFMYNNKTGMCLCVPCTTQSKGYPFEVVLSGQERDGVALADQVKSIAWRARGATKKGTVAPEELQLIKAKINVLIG
TcdB inh: TcdB glycohydrolase inhibitors, primary screen, biochemical, single point, plate reader. Toxin B (Clostridioides difficile), P18177. TcdB glycohydrolase enzymatic assay. inhibition, % at 9.99 µM. 350,000 tested, 0.24% active; in the data active = inhibition above about 10%
* = called active by the depositor; ? = inconclusive; . = not tested or not shown.

SMILES	Mtb BioA inh	DUSP3 inh	FadD28 FP inh	Y pestis TopoI	MazEF act	TcdB inh
CCSC(=O)CCCCCCCCCCCO	3	12	18*	38	-10	.
CN(C)C(=S)Nc1cccc(-c2n[nH]c(=S)o2)c1	.	18	0	2	7	0
CCCC(=O)N1CCC2(CC1)CN(C(=O)CC1CC1)[C@@H](CO)c1c2c2ccc(OC)cc2n1C	.	.	.	.	.	1
Cc1cccc(C(=O)Nc2ccc(C(=O)N3CCCCC3C)cc2)c1 (stereo not given)	0	57*	1	7	-1	3
CCCN1C[C@H](C)[C@H](OC)CN(C)C(=O)c2ccc(NC(=O)C3CCOCC3)cc2OC[C@@H]1C	0	.	.	.	.	0
O=C(O)c1cc(N=Nc2c(O)ccc3ccccc23)cc(C(=O)O)c1	.	12	13*	3	9	1
CC1=C/C(=C\c2ccc(Br)o2)C(=O)O1	.	28	-1	-1	0	0
C[C@H](CO)N1C[C@H](C)[C@@H](CN(C)C(=O)c2ccccc2)OCCCC[C@H](C)Oc2ccc(NC(=O)C3CCCCC3)cc2C1=O	-1	.	.	.	.	1
CCOC(=O)/C(C#N)=N\Nc1cc(Cl)ccc1OC	.	4	-3	-11	326*	0
COCCOC(=O)C(C#N)c1nc2ccccc2nc1N1CCCC1 (stereo not given)	0	18	-3	4	12	.
COc1ccc(OC)c(/C=N/NC(=O)CSc2cc(C)nc3c(OC)cccc23)c1	.	53*	-3	3	7	1
CC(C)C#Cc1cnc2c(c1)C(=O)N([C@@H](C)CO)C[C@H](C)[C@H](CN(C)C(=O)Cc1ccncc1)O2	3	.	.	.	.	0
CC(C)NC(=O)N(C)C[C@H]1OCCCC[C@@H](C)Oc2ccc(NC(=O)c3ccccc3)cc2C(=O)N([C@@H](C)CO)C[C@H]1C	-1	.	.	.	.	0
Cc1[nH]n(-c2ccccc2)c(=O)c1/C=N/O	2	4	-3	-7	-5	2
CCOCCC(=O)Nc1cc(Cl)ccc1OC	-1	-42	-1	1	3	.
O=C(CN1C(=O)/C(=C\c2ccco2)SC1=S)Nc1ccc(O)cc1C(=O)O	2	-5	36*	-17	8	0
O=C(C[C@H]1C=C[C@@H](NC(=O)Cc2ccccn2)[C@@H](CO)O1)NCCCN1CCOCC1	-3	.	.	.	.	0
C#CC[N+](C)(C)CCCCCCCCCC	-5	-14	0	-12	12	1
CCC(=O)Nc1nc2ccccc2n1CCN(C)C	1	57*	-3	-11	-10	0
O=C(Nc1cc(S(=O)(=O)Nc2ccc(Cl)cc2)ccc1O)c1ccc(S(=O)(=O)N2CCCCCC2)cc1	-2	-7	-1	19	6	2
COc1c(O)cc2c(c1O)C1OC(CO)C(O)C(O)C1OC2=O (stereo not given)	5	.	0	-6	5	1
CC(C)c1c(C#N)c(N)nc(SCC(=O)c2cc3ccccc3oc2=O)c1C#N	-1	8	-3	-2	-6	.
Cc1n[nH]c(=O)nc1Nc1ccc(O)cc1	0	26	0	8	0	21*
COc1ccc(C#Cc2ccc3c(c2)[C@H]2[C@H](CCN2Cc2ccncc2)[C@H](CO)N3)cc1	.	.	.	.	.	0
O=C(Cc1ccccn1)NCC[C@H]1CC[C@H](NS(=O)(=O)c2ccc(F)cc2)[C@H](CO)O1	-2	.	.	.	.	-1
SMILES	Mtb BioA inh	DUSP3 inh	FadD28 FP inh	Y pestis TopoI	MazEF act	TcdB inh
Cc1ccc(NS(=O)(=O)c2ccc(NC(=O)c3cccs3)cc2)c(C)c1	.	-8	-13	8	53*	0
COc1ccc(S(=O)(=O)N2CC[C@@H]3[C@H]2c2cc(-c4ccc(C#N)cc4)ccc2N[C@@H]3CO)cc1	-3	.	.	.	.	-1
COc1cc(/C=N/n2c(C3CCCCC3)n[nH]c2=S)ccc1O	2	58*	-1	1	-13	1
Cc1ccc(NC2CCCN(C(=O)CCn3nccc3C)C2)cc1C (stereo not given)	-5	54*	.	-3	-16	-1
CCOC(=O)Cc1csc(SCC(=O)Nc2cc(Cl)ccc2Oc2ccccc2)n1	.	30	-1	68*	-21	.
CCCCCNC(=O)C(C#N)c1nc2ccccc2nc1N1CCCC1 (stereo not given)	-3	27	0	-12	-158	.
O=C(C[C@H]1C[C@H]2c3cc(NC(=O)NC4CCCC4)ccc3O[C@H]2[C@@H](CO)O1)NCc1ccccn1	.	.	.	.	.	0
COc1cc2c(cc1OC)CN(C(=O)[C@H]1[C@@H]3C(=O)O[C@@H](c4ccccc4)[C@@H](c4ccccc4)N3[C@@H](c3ccccc3OCCO)[C@]13C(=O)Nc1ccc(C#CC4=CCCCC4)cc13)CC2	-2	.	.	.	.	0
Cc1ccccc1S(=O)(=O)NCC[C@H]1CC[C@@H](NC(=O)C2CC2)[C@H](CO)O1	-2	.	.	.	.	-1
Cc1cc(C)c2c(c1)-c1cc(C)nn1C(c1ccc3c(c1)OCO3)N2 (stereo not given)	1	56*	-2	1	-3	.
CN(C)c1ccc(/C=C2\SC(=S)N(Nc3ncc(C(F)(F)F)cc3Cl)C2=O)cc1	-3	17	0	8	52*	.
Cc1nc2[nH]c(=S)[nH]c2c(=O)[nH]1	0	.	-3	3	9	29*
CCN1CC(CNCc2cn(-c3ccc(OC)cc3)nc2-c2ccccc2Cl)CC1=O (stereo not given)	.	22	-6	-3	-46	11*
Cc1ccc(NC(=O)CN2C(=O)N/C(=C\c3cccn3-c3cccc(C(=O)O)c3)C2=O)cc1	-1	17	?	7	-10	.
CC(=O)N1CC2(C1)[C@@H](c1ccccc1)[C@@H](CO)N2CC1CCOCC1	.	.	.	.	.	0
Oc1ccc2ccc3[nH]cnc3c2c1	-2	36	2	3	-2	21*
CC(C)NC(=O)N1CC[C@@H]2[C@H]1c1cc(-c3ccc(F)cc3)ccc1N(C)[C@H]2CO	.	.	.	.	.	12*
NC(=O)c1ccsc1NC(=O)CS(=O)(=O)c1ccc(Cl)cc1	-1	56*	0	-3	5	2
Cc1ccc(CSc2nc3nc(C)cc(C)c3c(=O)[nH]2)cc1	-1	-8	-1	17	6	13*
Clc1ccc2[nH]c3c(NCCN4CCOCC4)ncnc3c2c1	1	6	-4	-4	0	.
